Assay in all cases: DAPPL (digital affinity profiling via proximity ligation, sequencing); 10 mM Tris-HCl pH 7.5, 50 mM NaCl, 1 mM DTT, 4% glycerol, room temperature, 30 min; GST-TFs on glutathione beads, 16-mer random dsDNA library, 0.1% formaldehyde crosslink after washing; high values mean tight binding
One test addresses T1, FEV (Homo sapiens, UniProt Q99581 1-238).
T1 sequence: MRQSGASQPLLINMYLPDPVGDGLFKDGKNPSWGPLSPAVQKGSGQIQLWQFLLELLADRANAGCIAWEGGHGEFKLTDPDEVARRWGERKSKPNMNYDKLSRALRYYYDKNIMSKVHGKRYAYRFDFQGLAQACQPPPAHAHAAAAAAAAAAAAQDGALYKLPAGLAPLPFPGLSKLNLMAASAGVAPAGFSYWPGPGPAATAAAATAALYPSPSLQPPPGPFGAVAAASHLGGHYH
Conditions: protein: recombinant; tags: N-terminal GST; dsDNA, one strand shown. An outline of the steps:
(§1)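 Pools were built from human transcription factors expressed in yeast as GST fusions, captured on glutathione beads and DNA-barcoded, along with a tag-only sample. Incubation with 200 nmole of a 16-mer random double-stranded DNA library lasted 30 min at room temperature in Tris/NaCl/DTT/glycerol buffer, and was followed by washing, 0.1% formaldehyde crosslinking, proximity ligation, PCR amplification and Illumina NextSeq500 sequencing. Binding signal is the quotient of each hexamer's read frequency for a factor and its frequency for the tag-only sample.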

The next test deals with ETV5 (Homo sapiens, UniProt P41161 1-510). Conditions: protein: recombinant; tags: N-terminal GST; dsDNA, one strand shown. An outline of the steps:
as §1

The target of another test is HSF1 (Homo sapiens, UniProt Q00613 1-529). The settings on record: protein: recombinant; tags: N-terminal GST; chain copies: 3; dsDNA, one strand shown. An outline of the steps:
as §1

Another test deals with T2, SPIC (Homo sapiens, UniProt Q8N5J4 1-248).
T2 sequence: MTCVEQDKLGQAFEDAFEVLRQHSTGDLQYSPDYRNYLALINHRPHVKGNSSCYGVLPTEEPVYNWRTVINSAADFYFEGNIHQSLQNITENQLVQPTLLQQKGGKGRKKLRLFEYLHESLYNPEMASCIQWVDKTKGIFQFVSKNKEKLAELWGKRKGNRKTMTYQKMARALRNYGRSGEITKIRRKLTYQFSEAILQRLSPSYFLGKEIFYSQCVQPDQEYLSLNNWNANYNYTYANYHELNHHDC
Conditions: protein: recombinant; tags: N-terminal GST; dsDNA, one strand shown. An outline of the steps: as §1

Another test has as its target ELF4 (Homo sapiens, UniProt Q99607 1-663). Conditions: protein: recombinant; tags: N-terminal GST; dsDNA, one strand shown. An outline of the steps:
as §1

The next test addresses T3, ELK4 (Homo sapiens, UniProt P28324-2 1-405).
T3 sequence: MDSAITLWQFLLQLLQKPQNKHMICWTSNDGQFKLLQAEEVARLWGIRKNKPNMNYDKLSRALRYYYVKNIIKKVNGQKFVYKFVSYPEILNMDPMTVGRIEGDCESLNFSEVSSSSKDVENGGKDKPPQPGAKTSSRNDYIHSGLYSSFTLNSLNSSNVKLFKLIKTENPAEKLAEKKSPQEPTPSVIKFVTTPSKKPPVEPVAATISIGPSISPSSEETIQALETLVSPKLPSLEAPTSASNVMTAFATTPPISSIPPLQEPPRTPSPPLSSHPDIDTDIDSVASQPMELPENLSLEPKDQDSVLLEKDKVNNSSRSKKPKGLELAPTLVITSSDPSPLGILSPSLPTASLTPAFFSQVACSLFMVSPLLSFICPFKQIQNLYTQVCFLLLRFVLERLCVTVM
Conditions: protein: recombinant; tags: N-terminal GST; dsDNA, one strand shown. An outline of the steps: as §1

The next test deals with T4, ETV2 (Homo sapiens, UniProt O00321 1-342).
T4 sequence: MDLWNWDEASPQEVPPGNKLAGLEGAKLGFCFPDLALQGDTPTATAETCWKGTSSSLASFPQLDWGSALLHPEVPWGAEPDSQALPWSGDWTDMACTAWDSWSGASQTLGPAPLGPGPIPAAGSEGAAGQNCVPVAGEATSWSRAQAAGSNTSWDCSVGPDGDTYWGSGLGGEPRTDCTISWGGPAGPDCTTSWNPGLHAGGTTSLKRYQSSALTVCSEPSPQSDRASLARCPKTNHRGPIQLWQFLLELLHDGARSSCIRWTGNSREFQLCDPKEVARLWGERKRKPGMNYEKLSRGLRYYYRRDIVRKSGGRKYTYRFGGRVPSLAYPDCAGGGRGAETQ
Conditions: protein: recombinant; tags: N-terminal GST; dsDNA, one strand shown. An outline of the steps:
as §1

A further test addresses T5, ELF3 (Homo sapiens, UniProt P78545 1-371).
T5 sequence: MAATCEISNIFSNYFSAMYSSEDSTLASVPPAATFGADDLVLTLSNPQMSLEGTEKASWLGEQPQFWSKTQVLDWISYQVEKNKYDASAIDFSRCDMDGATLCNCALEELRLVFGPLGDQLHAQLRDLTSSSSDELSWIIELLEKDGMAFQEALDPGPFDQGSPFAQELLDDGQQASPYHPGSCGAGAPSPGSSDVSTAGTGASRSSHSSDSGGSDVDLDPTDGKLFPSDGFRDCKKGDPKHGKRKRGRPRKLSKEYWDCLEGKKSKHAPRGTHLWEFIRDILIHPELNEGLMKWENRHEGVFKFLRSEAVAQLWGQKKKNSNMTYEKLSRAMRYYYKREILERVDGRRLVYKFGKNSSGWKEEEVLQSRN
Conditions: protein: recombinant; tags: N-terminal GST; dsDNA, one strand shown. An outline of the steps:
as §1

The target in another test is CRX (Homo sapiens, UniProt O43186 1-299). Conditions: protein: recombinant; tags: N-terminal GST; dsDNA, one strand shown. The essentials:
as §1

In the next test the target is ETV1 (Homo sapiens, UniProt P50549 1-477). Conditions: protein: recombinant; tags: N-terminal GST; dsDNA, one strand shown. The essentials: as §1
Chain of ETV1 (P50549 whole entry): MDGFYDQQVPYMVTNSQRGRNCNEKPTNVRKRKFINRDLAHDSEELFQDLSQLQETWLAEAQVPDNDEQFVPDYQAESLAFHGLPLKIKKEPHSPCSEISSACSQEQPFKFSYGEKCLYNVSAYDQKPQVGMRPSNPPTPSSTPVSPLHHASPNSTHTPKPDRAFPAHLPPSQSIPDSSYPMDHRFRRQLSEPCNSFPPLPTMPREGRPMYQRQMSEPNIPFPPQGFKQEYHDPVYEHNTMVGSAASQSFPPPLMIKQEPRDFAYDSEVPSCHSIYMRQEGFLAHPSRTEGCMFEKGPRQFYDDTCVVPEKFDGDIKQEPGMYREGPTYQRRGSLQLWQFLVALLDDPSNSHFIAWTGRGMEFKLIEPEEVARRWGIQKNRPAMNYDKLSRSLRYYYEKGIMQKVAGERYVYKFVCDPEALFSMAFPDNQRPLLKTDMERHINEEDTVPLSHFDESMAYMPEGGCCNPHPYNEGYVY
For a further test, the target named is T6, ERF (Homo sapiens, UniProt P50548 1-548).
T6 sequence: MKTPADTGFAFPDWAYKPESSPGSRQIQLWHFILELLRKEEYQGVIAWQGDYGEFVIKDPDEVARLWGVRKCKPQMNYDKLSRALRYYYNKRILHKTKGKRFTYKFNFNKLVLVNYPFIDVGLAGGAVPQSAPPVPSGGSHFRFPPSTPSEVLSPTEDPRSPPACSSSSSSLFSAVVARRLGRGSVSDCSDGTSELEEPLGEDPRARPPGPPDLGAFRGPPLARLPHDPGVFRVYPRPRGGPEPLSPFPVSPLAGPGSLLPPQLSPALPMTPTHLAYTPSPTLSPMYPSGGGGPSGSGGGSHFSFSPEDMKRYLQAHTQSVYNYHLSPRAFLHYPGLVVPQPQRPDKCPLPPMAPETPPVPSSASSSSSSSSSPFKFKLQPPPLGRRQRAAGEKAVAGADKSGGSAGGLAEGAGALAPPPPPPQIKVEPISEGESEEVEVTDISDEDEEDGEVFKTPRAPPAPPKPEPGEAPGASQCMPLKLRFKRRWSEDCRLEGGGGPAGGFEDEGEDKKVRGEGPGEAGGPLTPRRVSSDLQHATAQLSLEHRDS
The settings on record: protein: recombinant; tags: N-terminal GST; dsDNA, one strand shown. The essentials:
as §1

For a further test, the target named is T7, ETV3L (Homo sapiens, UniProt Q6ZN32 1-361).
T7 sequence: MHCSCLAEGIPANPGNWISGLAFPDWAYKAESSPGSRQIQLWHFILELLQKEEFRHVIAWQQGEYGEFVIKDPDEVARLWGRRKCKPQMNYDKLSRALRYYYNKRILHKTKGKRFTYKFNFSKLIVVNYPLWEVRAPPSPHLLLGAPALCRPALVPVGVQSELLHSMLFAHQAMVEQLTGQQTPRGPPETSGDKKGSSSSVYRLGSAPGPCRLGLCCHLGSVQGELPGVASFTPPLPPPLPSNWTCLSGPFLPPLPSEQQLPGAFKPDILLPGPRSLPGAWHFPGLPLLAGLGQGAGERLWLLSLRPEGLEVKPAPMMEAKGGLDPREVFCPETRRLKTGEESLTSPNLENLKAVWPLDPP
The settings on record: protein: recombinant; tags: N-terminal GST; dsDNA, one strand shown. An outline of the steps:
as §1

The next test concerns the target T8, ETS2 (Homo sapiens, UniProt P15036 1-469).
T8 sequence: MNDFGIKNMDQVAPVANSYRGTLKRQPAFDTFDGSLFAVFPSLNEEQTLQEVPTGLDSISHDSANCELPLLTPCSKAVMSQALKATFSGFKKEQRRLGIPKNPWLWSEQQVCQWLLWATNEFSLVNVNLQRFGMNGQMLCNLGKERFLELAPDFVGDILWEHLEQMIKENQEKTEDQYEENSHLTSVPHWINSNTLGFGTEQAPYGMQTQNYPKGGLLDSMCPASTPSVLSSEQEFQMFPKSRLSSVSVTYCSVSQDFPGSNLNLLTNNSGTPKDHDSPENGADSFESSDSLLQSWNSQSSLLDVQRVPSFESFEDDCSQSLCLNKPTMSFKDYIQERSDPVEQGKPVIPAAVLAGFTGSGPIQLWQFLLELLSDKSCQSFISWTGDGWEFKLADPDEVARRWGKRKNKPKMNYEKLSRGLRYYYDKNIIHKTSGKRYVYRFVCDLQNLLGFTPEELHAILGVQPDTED
The settings on record: protein: recombinant; tags: N-terminal GST; dsDNA, one strand shown. An outline of the steps:
as §1

In another test the target is T9, SPDEF (Homo sapiens, UniProt O95238 1-335).
T9 sequence: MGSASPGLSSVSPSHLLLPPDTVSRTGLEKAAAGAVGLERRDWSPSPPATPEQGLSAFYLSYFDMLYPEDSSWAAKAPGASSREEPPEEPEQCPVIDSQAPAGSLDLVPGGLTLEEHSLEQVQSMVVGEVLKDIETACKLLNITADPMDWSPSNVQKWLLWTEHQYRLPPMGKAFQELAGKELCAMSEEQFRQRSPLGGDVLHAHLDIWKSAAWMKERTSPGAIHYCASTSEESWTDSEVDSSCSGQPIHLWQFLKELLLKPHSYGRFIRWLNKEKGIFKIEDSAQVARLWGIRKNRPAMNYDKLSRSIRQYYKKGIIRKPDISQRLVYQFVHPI
Conditions: protein: recombinant; tags: N-terminal GST; dsDNA, one strand shown. The essentials:
as §1

The next test addresses T10, ETV7 (Homo sapiens, UniProt Q9Y603 1-341).
T10 sequence: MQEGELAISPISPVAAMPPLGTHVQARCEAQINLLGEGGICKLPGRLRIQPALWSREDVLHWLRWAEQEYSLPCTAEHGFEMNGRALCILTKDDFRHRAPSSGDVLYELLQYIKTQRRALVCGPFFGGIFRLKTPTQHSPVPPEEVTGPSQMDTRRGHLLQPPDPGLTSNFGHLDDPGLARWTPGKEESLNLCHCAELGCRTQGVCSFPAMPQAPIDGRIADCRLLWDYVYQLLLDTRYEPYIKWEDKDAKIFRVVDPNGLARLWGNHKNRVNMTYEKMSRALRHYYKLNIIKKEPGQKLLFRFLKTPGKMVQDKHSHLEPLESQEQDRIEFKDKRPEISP
The settings on record: protein: recombinant; tags: N-terminal GST; dsDNA, one strand shown. The essentials: as §1

Another test addresses T11, ELF5 (Homo sapiens, UniProt Q9UKW6-2 1-255).
T11 sequence: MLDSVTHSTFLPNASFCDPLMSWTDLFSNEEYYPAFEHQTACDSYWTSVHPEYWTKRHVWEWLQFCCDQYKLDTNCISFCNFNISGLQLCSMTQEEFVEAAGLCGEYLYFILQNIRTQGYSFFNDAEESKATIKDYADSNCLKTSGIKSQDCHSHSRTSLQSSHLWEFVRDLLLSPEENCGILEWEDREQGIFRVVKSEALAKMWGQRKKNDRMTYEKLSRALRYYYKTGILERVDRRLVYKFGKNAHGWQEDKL
Conditions: protein: recombinant; tags: N-terminal GST; dsDNA, one strand shown. The essentials: as §1

The next test addresses T12, ETV3 (Homo sapiens, UniProt P41162-2 1-143).
T12 sequence: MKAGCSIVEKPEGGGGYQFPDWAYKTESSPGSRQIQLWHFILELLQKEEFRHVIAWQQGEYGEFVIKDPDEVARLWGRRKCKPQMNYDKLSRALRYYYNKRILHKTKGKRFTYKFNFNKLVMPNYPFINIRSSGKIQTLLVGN
The settings on record: protein: recombinant; tags: N-terminal GST; dsDNA, one strand shown. An outline of the steps: as §1

The next test addresses ETV6 (Homo sapiens, UniProt P41212 1-452). Conditions: protein: recombinant; tags: N-terminal GST; dsDNA, one strand shown. An outline of the steps: as §1

Chain of ETV6 (P41212 whole entry): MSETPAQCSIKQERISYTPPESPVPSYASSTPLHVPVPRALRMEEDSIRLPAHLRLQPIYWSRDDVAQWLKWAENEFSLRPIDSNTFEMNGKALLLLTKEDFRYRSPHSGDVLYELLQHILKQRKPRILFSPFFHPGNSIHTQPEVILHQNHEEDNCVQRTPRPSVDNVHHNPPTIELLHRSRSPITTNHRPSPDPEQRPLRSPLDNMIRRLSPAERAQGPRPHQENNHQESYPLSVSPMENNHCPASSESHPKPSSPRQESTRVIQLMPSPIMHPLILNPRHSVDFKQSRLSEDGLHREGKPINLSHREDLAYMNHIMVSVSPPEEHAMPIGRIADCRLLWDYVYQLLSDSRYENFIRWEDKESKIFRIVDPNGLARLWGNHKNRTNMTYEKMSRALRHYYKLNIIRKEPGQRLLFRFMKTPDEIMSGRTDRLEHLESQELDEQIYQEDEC
Chain of ELF4 (Q99607 whole entry): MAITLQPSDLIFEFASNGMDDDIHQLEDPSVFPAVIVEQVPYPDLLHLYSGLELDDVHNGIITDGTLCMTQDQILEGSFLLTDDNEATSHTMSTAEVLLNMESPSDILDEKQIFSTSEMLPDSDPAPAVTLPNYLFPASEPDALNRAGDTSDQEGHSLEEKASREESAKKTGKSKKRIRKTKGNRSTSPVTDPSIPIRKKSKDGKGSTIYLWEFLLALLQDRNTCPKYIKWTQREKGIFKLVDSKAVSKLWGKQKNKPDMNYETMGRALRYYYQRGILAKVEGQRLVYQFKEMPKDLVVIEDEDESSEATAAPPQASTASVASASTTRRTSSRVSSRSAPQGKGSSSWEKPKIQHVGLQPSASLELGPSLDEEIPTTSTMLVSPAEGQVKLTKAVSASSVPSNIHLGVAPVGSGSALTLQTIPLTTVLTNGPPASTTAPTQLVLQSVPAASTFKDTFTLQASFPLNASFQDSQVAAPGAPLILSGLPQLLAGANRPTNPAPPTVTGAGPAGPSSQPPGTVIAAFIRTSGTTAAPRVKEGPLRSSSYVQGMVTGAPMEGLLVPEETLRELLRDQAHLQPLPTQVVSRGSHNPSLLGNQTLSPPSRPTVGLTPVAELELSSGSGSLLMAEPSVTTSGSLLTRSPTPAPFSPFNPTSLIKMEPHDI
Chain of HSF1 (Q00613 whole entry): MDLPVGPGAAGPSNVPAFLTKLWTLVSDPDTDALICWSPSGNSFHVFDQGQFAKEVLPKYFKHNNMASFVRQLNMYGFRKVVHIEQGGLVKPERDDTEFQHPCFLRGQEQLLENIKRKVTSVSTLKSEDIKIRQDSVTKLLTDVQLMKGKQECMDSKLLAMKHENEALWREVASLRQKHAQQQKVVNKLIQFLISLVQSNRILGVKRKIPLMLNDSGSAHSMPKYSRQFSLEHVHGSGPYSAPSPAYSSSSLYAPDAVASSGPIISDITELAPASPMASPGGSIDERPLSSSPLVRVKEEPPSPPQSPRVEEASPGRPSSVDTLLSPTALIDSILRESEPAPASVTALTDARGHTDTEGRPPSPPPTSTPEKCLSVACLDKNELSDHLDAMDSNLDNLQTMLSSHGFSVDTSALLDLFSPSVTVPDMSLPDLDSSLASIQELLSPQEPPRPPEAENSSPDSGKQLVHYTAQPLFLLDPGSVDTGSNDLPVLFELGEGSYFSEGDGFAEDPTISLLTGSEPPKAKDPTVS
Chain of ETV5 (P41161 whole entry): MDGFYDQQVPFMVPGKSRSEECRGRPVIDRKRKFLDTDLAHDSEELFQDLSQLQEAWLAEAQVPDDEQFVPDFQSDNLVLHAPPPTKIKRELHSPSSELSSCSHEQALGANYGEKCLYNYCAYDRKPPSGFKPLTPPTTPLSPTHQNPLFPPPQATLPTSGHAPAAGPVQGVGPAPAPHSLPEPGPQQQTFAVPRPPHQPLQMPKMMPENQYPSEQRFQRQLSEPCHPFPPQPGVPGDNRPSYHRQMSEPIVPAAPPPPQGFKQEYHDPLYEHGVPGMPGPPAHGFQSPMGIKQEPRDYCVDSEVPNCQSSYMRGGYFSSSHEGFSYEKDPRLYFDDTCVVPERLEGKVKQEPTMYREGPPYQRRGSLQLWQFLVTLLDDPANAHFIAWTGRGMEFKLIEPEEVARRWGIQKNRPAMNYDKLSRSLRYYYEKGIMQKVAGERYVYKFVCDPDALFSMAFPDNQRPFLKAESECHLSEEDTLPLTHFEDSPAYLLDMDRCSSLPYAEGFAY
Chain of CRX (O43186 whole entry): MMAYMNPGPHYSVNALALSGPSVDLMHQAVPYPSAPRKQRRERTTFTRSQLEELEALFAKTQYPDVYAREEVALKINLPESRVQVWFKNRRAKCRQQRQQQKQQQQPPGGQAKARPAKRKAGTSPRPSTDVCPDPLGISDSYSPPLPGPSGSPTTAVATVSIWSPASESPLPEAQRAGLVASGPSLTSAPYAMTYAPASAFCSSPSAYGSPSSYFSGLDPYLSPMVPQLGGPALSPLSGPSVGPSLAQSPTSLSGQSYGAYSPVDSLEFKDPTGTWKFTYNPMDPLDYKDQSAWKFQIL

Regarding CAATAT, the binding signal with FEV is 1.25 fold enrichment (6-mer frequency, TF over GST control); in the test with ETV5, 1.33 fold enrichment (6-mer frequency, TF over GST control); in the test with HSF1 it was 1.11 fold enrichment (6-mer frequency, TF over GST control); in the test with SPIC it was 1.23 fold enrichment (6-mer frequency, TF over GST control); with ELF4 it was 1.28 fold enrichment (6-mer frequency, TF over GST control); with ELK4, 1.31 fold enrichment (6-mer frequency, TF over GST control). In addition, the binding signal was 1.29 fold enrichment (6-mer frequency, TF over GST control) with ETV2; 1.28 fold enrichment (6-mer frequency, TF over GST control) with ELF3; 1.15 fold enrichment (6-mer frequency, TF over GST control) in the test with CRX; 1.27 fold enrichment (6-mer frequency, TF over GST control) with ETV1; 1.28 fold enrichment (6-mer frequency, TF over GST control) with ERF; 1.26 fold enrichment (6-mer frequency, TF over GST control) with ETV3L. Further, the binding signal in the test with ETS2 is 1.28 fold enrichment (6-mer frequency, TF over GST control); with SPDEF, 1.34 fold enrichment (6-mer frequency, TF over GST control); with ETV7 it was 1.27 fold enrichment (6-mer frequency, TF over GST control); with ELF5, 1.2 fold enrichment (6-mer frequency, TF over GST control); with ETV3 it was 1.33 fold enrichment (6-mer frequency, TF over GST control); in the test with ETV6, 1.23 fold enrichment (6-mer frequency, TF over GST control).

For the origin of these results see PMC7862700, “An all-to-all approach to the identification of sequence-specific readers for epigenetic DNA modifications on cytosine”.
